Bioassay records deposited in PubChem BioAssay by Broad Institute.
Sampled rows, rich in hits. Any-hit rate of the full collection: about 2.2%.
Shn3 inh set2 – reduces Shn3 3'UTR luciferase signal in osteoblasts. 360,000 tested, 0.52% active. Clone20 osteoblast Shn3 3'UTR firefly luciferase, 24 h. inhibition, % at 12.5 µM;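 active = mean inhibition of at least 75% with every replicate also reaching 75%; inconclusive = mean inhibition at least 75% but some replicate below; inactive = mean inhibition below 75%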
EWS-Fli block – EWS/Fli transcriptional activity inhibition. AID 651661. 350,000 tested, 0.67% active. A673 NR0B1-luciferase reporter, viability-normalised. inhibition, % at 12.6 µM;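 active = mean inhibition of at least 50% after viability correction, with every replicate also passing that limit; inconclusive = mean reaches 50% but only one of two replicates passes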;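 also: firefly luciferase signal divided by Alamar Blue viability fluorescence both relative to DMSO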
PAX8 inh HTS – PAX8 transcriptional activity inhibition; 360,000 tested, 1.2% active; inhibition, % at 12.6 µM; AID 652154; RMG-I TPO-luciferase reporter, SteadyGlo, 24 h;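 active = mean replicate inhibition at least 60% with every replicate also reaching 60%; inconclusive = only one of the two criteria is met; inactive = mean below 60% and not all replicates reaching 60%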;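 also: luciferase light reporting Pax8 driven TPO promoter activity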
LGR2 inh – inhibitors of bursicon-induced Drosophila LGR2 receptor cAMP signaling; HEK293 LGR2, CRE-luciferase, bursicon-stimulated, 4 h; inhibition, % at 9.99 µM; 380,000 tested, 0.35% active;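 active = drop in luminescence signal, shown as inhibition above about 50% in the replicate tests, limit read from the data, passing the limit was not always enough; inconclusive = probably only some replicates passing the limit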;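 also: agonist challenge used bursicon conditioned medium at about half maximal strength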
EBV LMP1 NFkB – Epstein-Barr LMP1 NF-kappaB reporter inhibition; LMP1-induced NF-kappaB luciferase reporter cells, luminescence; inhibition, % at 12.5 µM; 350,000 tested, 0.69% active; AID 504558; in the data active = inhibition above about 41%; inconclusive = no clear call, values can overlap the other calls
TRPM1 prom inh – inhibitors of MITF-driven TRPM1 promoter in melanoma cells; SK-MEL-5 TRPM1 promoter luciferase, 24 h; inhibition, % at 12.5 µM; 330,000 tested, 0.83% active; AID 488899;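 active = mean inhibition across replicates of 60% or more, whatever share of single replicates reaches that level; inconclusive = some that reach 60%, reason not given; inactive = mean inhibition across replicates below 60%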
Hits are given with their value; n = inactive; u = inconclusive; x = no result given; ! = a repeat was not active.

SMILES | Shn3 inh set2 | EWS-Fli block | PAX8 inh HTS | LGR2 inh | EBV LMP1 NFkB | TRPM1 prom inh
C[C@@H]1CCCCO[C@H](CN(C)C(=O)Nc2ccc(F)cc2)[C@@H](C)CN([C@@H](C)CO)C(=O)c2cc(NS(=O)(=O)c3ccc(Cl)cc3)ccc2O1 | x | n | 83 | n | x | x
CCOC1=C2[C@H](c3ccc(CC)cc3)N(S(=O)(=O)c3ccc(C)cc3)C[C@H]2C(C#N)(C#N)C(C#N)(C#N)C1 | 95 | n | n | n | x | x
Cc1nc(SCC(=O)N(C)C2(C#N)CCCCC2)c2ccccc2n1 | n | n | 62 | n | n | n
CCS(=O)(=O)c1nnnn1-c1ccccc1S(C)(=O)=O | n | n | x | n | 51 | n
COc1cc(CN2CCc3ccccc3C2)cc([N+](=O)[O-])c1O | n | n | n | n | n | n
CN(C)CC(=O)N1CCCCN2[C@H](C1)[C@H](c1ccc(/C=C/c3ccccc3)cc1)[C@@H]2CO | x | n | n | n | x | x
CC(C)NC(=O)Nc1ccc2c(c1)C(=O)N([C@H](C)CO)C[C@@H](C)[C@H](CN(C)S(=O)(=O)c1ccccc1)OCCCC[C@H](C)O2 | x | n | n | n | x | x
CCOc1ccc2c(c1)C(C)=CC(C)(C)N2S(=O)(=O)c1ccc(NC(C)=O)cc1 | n | n | 88 | n | n | n
CC1=CC(C)(C)N(S(=O)(=O)c2ccc(C)cc2)c2ccccc21 | n | x | x | x | n | n
CCCCCC(CC(=O)NO)C(=O)NC(C(=O)N1CCCC1CO)C(C)C (stereo unspecified) | n | n | 90 | x | n | n
O=[N+]([O-])c1ccc(N=Nc2ncc[nH]2)cc1 | n | 63 | 74 | n | n | n
CCCNC(=O)c1cc2c(c(-c3cccc(-c4cccc(F)c4)c3)n1)[C@H](CCO)N([S@@](=O)C(C)(C)C)C2 | x | n | u | x | x | x
Cc1ccc(-c2cnc3c(c2)C(=O)N([C@@H](C)CO)C[C@H](C)[C@@H](CN(C)C(=O)Cc2ccccc2)O3)cc1 | x | n | x | n | x | x
O=C(/C=C/c1cccs1)NC(=S)NNC(=O)c1ccccc1O | n | 52 | 89 | n | n | n
Cc1ccc(C(=O)NCCc2cccs2)cc1 | n | 64 | n | 75 | 64 | n
C[C@@H]1CCCCO[C@@H](CN(C)C(=O)Nc2ccc(C(F)(F)F)cc2)[C@H](C)CN([C@H](C)CO)C(=O)c2cc(NC(=O)Nc3ccccc3)ccc2O1 | x | n | 63 | n | x | x
CCc1ccc(/C=C/c2c[nH]c3ccccc23)[n+](CC)c1 | n | n | 67 | n | n | n
O=C(N/N=C(/CC(=O)c1cccs1)C(F)(F)F)c1ccc(O)cc1 | n | x | x | n | 49 | n
CC(=O)c1ccc(N=Nc2ccc(N)cc2)cc1 | x | n | n | 64 | n | n
CC12CCC3c4ccc(OCC(=O)O)cc4CCC3C1CCC2=O (stereo unspecified) | n | n | n | n | n | n
O=C(Nc1cccc(F)c1)N1CCCCN2[C@H](CO)[C@H](c3ccc(C#Cc4ccccc4)cc3)[C@H]2C1 | x | 73 | u | n | x | x
CCn1c(NC(=O)c2ccc(F)cc2)c2ccccc2nc1=O | n | x | n | x | n | n
COc1ccc2ccccc2c1/C=N/Nc1cccc(C(=O)O)c1 | n | n | n | n | n | n
CC1=C/C(=C(/c2ccc(O)c(C)c2)c2ccccc2S(=O)(=O)O)C=CC1=O | n | n | n | n | n | n
C[C@H](CO)N1C[C@H](C)[C@H](CN(C)S(=O)(=O)c2ccccc2)Oc2ccc(NS(=O)(=O)c3cn(C)cn3)cc2CC1=O | x | n | n | n | x | x
SMILES | Shn3 inh set2 | EWS-Fli block | PAX8 inh HTS | LGR2 inh | EBV LMP1 NFkB | TRPM1 prom inh
O=C(Nc1ccccc1)N1CCCCN2[C@@H](CO)[C@H](c3ccc(C#Cc4ccccc4)cc3)[C@@H]2C1 | x | n | 72.1 | n | x | x
CC1C/C(=C/c2ccncc2)C(=O)/C(=C/c2ccncc2)C1 (stereo unspecified) | n | 78 | 85 | 103 | 92 | 106
O=C(O)CSc1c(-c2ccccc2)c2cc(Cl)ccc2[nH]c1=O | n | n | n | n | n | n
NC(=O)[C@H]1CC2(CC(c3cccc(NC(=O)CC(c4ccccc4)c4ccccc4)c3)=NO2)CN1C(=O)C(c1ccccc1)c1ccccc1 (stereo partly specified) | n | n | 69 | n | n | n
CN(C)c1ccc2nc3ccc(=O)cc-3sc2c1 | n | n | x | n | n | x
CN(C)CCCNC(=O)C[C@@H]1C=C[C@@H](NS(=O)(=O)c2ccc(F)cc2)[C@H](CO)O1 | x | n | n | n | x | x
CN(C)c1ccc(/C=C/c2cccc[n+]2[O-])cc1 | n | n | n | x | n | n
Cc1ccc(S(=O)(=O)Nc2ccc3c(c2)CC(=O)N([C@@H](C)CO)C[C@H](C)[C@@H](CN(C)C(=O)Nc2ccc(C(F)(F)F)cc2)O3)cc1 | x | n | 88 | n | x | x
C[C@H]1CCCCO[C@H](CN(C)Cc2ccccc2)[C@@H](C)CN([C@@H](C)CO)C(=O)c2cc(NS(=O)(=O)c3ccc(Cl)cc3)ccc2O1 | x | n | n | n | x | x
Cc1cc(C(=O)CCl)c(C)n1CCc1ccc(F)cc1 | n | n | n | n | n | 88
CCCNC(=O)[C@@]1(c2ccc([N+](=O)[O-])cc2)CC(=O)N(CC23CC4CC(CC(C4)C2)C3)[C@@H]1c1ccc(CO)cc1I | x | n | 105 | x | x | x
CCN1CCN(CCNC(=O)c2ccc(/C=C3/Sc4ccccc4N(Cc4cccc(Cl)c4)C3=O)cc2)CC1 | n | n | n | 52 | n | 68
O=C(Nc1ccccc1N1CCCC1)c1ccc([N+](=O)[O-])o1 | n | n | 77 | n | n | n
CCCC#Cc1ccc([C@@H]2[C@@H](CO)N3C(=O)CN(C(=O)CN4CCOCC4)C[C@@H]23)cc1 | x | n | x | n | x | x
C[C@@H]1CN([C@@H](C)CO)C(=O)c2cccc(NC(=O)C3CC3)c2O[C@H]1CN(C)CC1CCCCC1 | x | n | x | n | x | x
COc1ccc(-c2cc(NC=O)c3ncc(-c4ccc(C(C)=O)cc4)n3c2)cn1 | n | n | 65 | n | x | x
CC(=O)Nc1ccc(NC(=O)C(c2ccccc2)c2ccccc2)cc1 | n | n | n | n | 54 | n
O=C(NC1CCC1)[C@H]1[C@H](CO)[C@H]2Cn3c(cccc3=O)[C@@H]1N2CC1CCCC1 | x | n | x | n | x | x
CC[C@@H](C)[C@H](C(CC(=O)N1CCCC1[C@@H](OC)[C@H](C)C(=O)N[C@H](Cc1ccccc1)c1nccs1)OC)N(C)C(=O)[C@H](NC(=O)[C@@H](C(C)C)N(C)C)C(C)C (stereo partly specified) | n | n | 82 | n | n | n
C[C@H](CO)N1C[C@H](C)[C@@H](CN(C)Cc2ccc(-c3ccccc3)cc2)Oc2ccc(NC(=O)Cc3cn(C)c4ccccc34)cc2CC1=O | x | n | x | n | x | x
Cc1sc2ncnc(N3CCN(CCOc4ccc(Cl)cc4)CC3)c2c1C | 85 | n | x | n | n | n
CC(=O)NC(C)c1cc(Cl)c2cccnc2c1O (stereo unspecified) | n | n | n | n | n | n
CC(=O)NS(=O)(=O)c1ccc(NC(=O)COc2ccc(C(=O)c3ccccc3)cc2)cc1 | n | n | 75.3 | n | n | n
O=C(C[C@@H]1C[C@@H]2c3cc(NC(=O)Nc4ccccc4)ccc3O[C@@H]2[C@H](CO)O1)NCc1ccccn1 | x | n | n | n | x | x
O=C(C[C@@H]1C=C[C@@H](NC(=O)c2ccncc2)[C@@H](CO)O1)NCc1ccncn1 | x | x | x | n | x | x
CCCOc1ccc(C(=O)Nc2ccc(NC(=O)c3cccs3)cc2)cc1 | n | n | n | n | n | n
C[C@@H]1CN([C@@H](C)CO)C(=O)c2cc(-c3cccc(F)c3)cnc2O[C@@H]1CN(C)C(=O)C1CC1 | x | n | x | n | x | x
C[C@H](O)C#Cc1ccc2c(c1)O[C@H](CN(C)C(=O)Nc1ccccc1)[C@@H](C)CN([C@H](C)CO)S2(=O)=O | x | n | n | n | x | x
Cc1ccn2c(Nc3ccccc3C)c(-c3ccccn3)nc2c1 | u | n | n | n | n | n
O=C(C[C@@H]1C=C[C@@H](NC(=O)Cc2cccnc2)[C@H](CO)O1)Nc1ccc(-c2ccccc2)cc1 | x | n | n | n | x | x
